For 23 compounds, Inhibition results are on record in ChEMBL document CHEMBL4296182, “CO-ADD screening of NIH NCI Diversity Set V”.

For part of these data: Entries with a potency or affinity are not part of this list.

In one test the test system is Staphylococcus aureus. Description: Antibacterial activity against Staphylococcus aureus MRSA ATCC 43300 (CO-ADD:GP_020); MIC in CAMBH media using NBS plates, by Resazurin F(560/590). It is filed as functional. The settings on record: Concentration 20 uM, ASSAY_TEST Inhibition of Bacterial Growth, detection method Resazurin, Fluorescence (ex560/em590), MEDIA CAMHB, plate type 384well, CORNING #3640, time 18 hr.

The next test concerns Acinetobacter baumannii. Description: Antibacterial activity against Acinetobacter baumannii ATCC 19606 (CO-ADD:GN_034); MIC in CAMBH media using NBS plates, by Resazurin F(560/590). It is filed as functional. Conditions: Concentration 20 uM, ASSAY_TEST Inhibition of Bacterial Growth, detection method Resazurin, Fluorescence (ex560/em590), MEDIA CAMHB, plate type 384well, CORNING #3640, time 18 hr. Background: Resazurin is reduced to fluorescent resorufin, in cell work by metabolically active cells.

In the next test the test system is Escherichia coli. Briefly: Antibacterial activity against Escherichia coli ATCC 25922 (CO-ADD:GN_001); MIC in CAMBH media using NBS plates, by Resazurin F(560/590). In kind it is functional. Conditions: Concentration 20 uM, ASSAY_TEST Inhibition of Bacterial Growth, detection method Resazurin, Fluorescence (ex560/em590), MEDIA CAMHB, plate type 384well, CORNING #3640, time 18 hr.

The next test concerns Klebsiella pneumoniae. Conditions: Concentration 20 uM; ASSAY_TEST Inhibition of Bacterial Growth; detection method Absorption (OD600); MEDIA CAMHB; plate type 384well; NBS; CORNING #3640; time 18 hr.
A further test concerns Candida albicans. Conditions: 20 µM.
The next test deals with Cryptococcus neoformans. Conditions: Concentration 20 uM; ASSAY_TEST Inhibition of Fungal Growth; detection method Resazurin; Absorption (OD600-OD570); plate type 384well; NBS; CORNING #3640.

Turning to `Cc1ncc([N+](=O)[O-])n1CCOC(N)=O` [BAMNIDAZOLE], the Inhibition is 2.14% with Staphylococcus aureus; -5.43% in the test on Acinetobacter baumannii; 15.41% in the test on Escherichia coli; 2.21% with Klebsiella pneumoniae; 2.39% in the test with Candida albicans; 7.78% with Cryptococcus neoformans.
As for `Cc1nccc2c1[nH]c1cc(O)ccc12`, the Inhibition in the test with Staphylococcus aureus is 18.39%; in the test with Acinetobacter baumannii, -8.06%; in the test on Escherichia coli, 7.41%; in the test on Klebsiella pneumoniae, 20.45%; in the test with Candida albicans, 2.57%; in the test on Cryptococcus neoformans it was -8.88%.
On to `O=S(=O)(F)c1ccc2nc(-c3cccc(Sc4ccccc4)c3)cc(Cl)c2c1`, for which the Inhibition is 0.33% with Staphylococcus aureus; -14.47% with Acinetobacter baumannii; 10.15% in the test on Escherichia coli; 9.08% with Klebsiella pneumoniae; 7.93% in the test with Candida albicans; -2.04% in the test with Cryptococcus neoformans.
`COc1ccccc1NC(=O)Oc1cccc(OC(=O)c2ccccc2)c1`: the Inhibition in the test on Staphylococcus aureus was 4.53%; with Acinetobacter baumannii it was -1.36%; in the test with Escherichia coli, -8.4%; in the test with Klebsiella pneumoniae, 19.47%; in the test with Candida albicans, 8.34%; in the test on Cryptococcus neoformans, -0.97%.
In the case of `CC(Cc1ccccc1)NC(N)=O` (stereo not drawn), the Inhibition in the test with Staphylococcus aureus was 1.52%; in the test with Acinetobacter baumannii, -11.77%; in the test on Escherichia coli, 14.19%; in the test on Klebsiella pneumoniae it was 16.63%; in the test with Candida albicans it was 1.15%; with Cryptococcus neoformans it was -7.14%.
As for `Cc1ccccc1-n1c(/C=C\c2ccccn2)nc2ccccc2c1=O`, the Inhibition in the test with Staphylococcus aureus is -4.95%; with Acinetobacter baumannii it was -2.79%; in the test on Escherichia coli it was 7.76%; in the test on Klebsiella pneumoniae, 14.95%; in the test on Candida albicans, 5.08%; in the test with Cryptococcus neoformans it was -6.01%.
`NN=C1C(Cl)=C(Cl)C(Cl)=C1Cl`: the Inhibition in the test with Staphylococcus aureus is -27.05%; in the test with Acinetobacter baumannii, -7.11%; in the test with Escherichia coli, -15.84%; in the test with Klebsiella pneumoniae, 1.32%; in the test with Candida albicans, 38.7%; in the test with Cryptococcus neoformans, 5.21%.
Consider `CCN1CCc2ccccc2C1`, for which the Inhibition is 13.64% with Staphylococcus aureus; -13.05% with Acinetobacter baumannii; 15.08% with Escherichia coli; 8.74% in the test on Klebsiella pneumoniae; 0.25% in the test with Candida albicans; -10.24% in the test with Cryptococcus neoformans.
`CCC1CN1P1(=O)OCC(C)([N+](=O)[O-])CO1` (stereo not drawn): the Inhibition in the test on Staphylococcus aureus is -8.05%; with Acinetobacter baumannii, -16.64%; in the test on Escherichia coli, 2.35%; in the test with Klebsiella pneumoniae it was 8.08%; in the test on Candida albicans, 0.16%; in the test with Cryptococcus neoformans, 0.43%.
Turning to `CCC1CN1P(=O)(Oc1ccc(Cl)cc1)N1CC1CC` (stereo not drawn), the Inhibition is 5.27% in the test with Staphylococcus aureus; -3.62% in the test with Acinetobacter baumannii; 11.85% with Escherichia coli; 2.63% with Klebsiella pneumoniae; 4.31% in the test on Candida albicans; -4.87% in the test with Cryptococcus neoformans.
For `CC12CCC3C(CC=C4CC(O)CCC43C)C1C/C(=C\N1CCCC1)C2=O` (stereo not drawn), the Inhibition was 1.08% in the test with Staphylococcus aureus; 21.07% in the test with Acinetobacter baumannii; 1.6% in the test on Escherichia coli; 23.67% with Klebsiella pneumoniae; -3.81% with Candida albicans; -14.08% in the test with Cryptococcus neoformans.
Turning to `N#CC12CNCC1CN=N2` (stereo not drawn), the Inhibition in the test on Staphylococcus aureus is 10.47%; in the test with Acinetobacter baumannii it was 1.05%; in the test on Escherichia coli it was -13.15%; in the test with Klebsiella pneumoniae it was 8.95%; with Candida albicans it was 1.04%; in the test with Cryptococcus neoformans, 19.07%.
With `Cc1c(CCN)ccc2c1[nH]c1ccccc12`, the Inhibition was 5.19% in the test on Staphylococcus aureus; -3.14% in the test with Acinetobacter baumannii; 0.87% with Escherichia coli; 4.23% in the test with Klebsiella pneumoniae; 0.65% with Candida albicans; -5.14% in the test on Cryptococcus neoformans.
On to `COc1ccc2c(c1)NP(=S)(Oc1ccccc1)N2` (stereo not drawn), for which the Inhibition in the test with Staphylococcus aureus was -0.02%; in the test with Acinetobacter baumannii it was 7.67%; in the test with Escherichia coli, -4.02%; in the test on Klebsiella pneumoniae, 16.19%; in the test on Candida albicans it was 18.7%; in the test on Cryptococcus neoformans it was 0.61%.
Consider `NC(=O)c1ccc(C(=O)Nc2ccc([As](=O)(O)O)cc2)cc1`, for which the Inhibition with Staphylococcus aureus is 11.66%; with Acinetobacter baumannii it was 7.33%; with Escherichia coli, 15.44%; with Klebsiella pneumoniae, 11.59%; with Candida albicans, -0.15%; in the test on Cryptococcus neoformans, -8.21%.
For the compound `O=[N+]([O-])c1cc([As](=O)(O)c2ccc(O)c([N+](=O)[O-])c2)ccc1O`, the Inhibition was 9.78% in the test on Staphylococcus aureus; 5.09% in the test on Acinetobacter baumannii; 4.17% with Escherichia coli; 5.87% in the test on Klebsiella pneumoniae; -1.08% with Candida albicans; -7.3% in the test with Cryptococcus neoformans.
Regarding `C[C@]12CC[C@@H]3c4ccc(OC(=O)N(CCCl)CCCl)cc4CC[C@H]3[C@@H]1CC[C@@H]2O` [ESTRAMUSTINE], the Inhibition is 12.2% with Staphylococcus aureus; -4.55% with Acinetobacter baumannii; -3.6% in the test with Escherichia coli; 12.05% with Klebsiella pneumoniae; 11% with Candida albicans; -2.85% with Cryptococcus neoformans.
For `Cc1nc(C)c(C(=O)N/N=C/c2ccc(N(CCCl)CCCl)cc2)s1`, the Inhibition is 4.54% in the test with Staphylococcus aureus; 12.95% with Acinetobacter baumannii; 1.76% in the test with Escherichia coli; 6.18% in the test on Klebsiella pneumoniae; -1.16% in the test on Candida albicans; -8.81% in the test with Cryptococcus neoformans.
Turning to `C[C@H]1CC[C@@]2(C)[C@@H](CC[C@@H]3[C@@H]2CC[C@]2(C)[C@@H](O)CC[C@@H]32)C1`, the Inhibition with Staphylococcus aureus is 19.61%; in the test on Acinetobacter baumannii, 5.34%; with Escherichia coli it was 2.81%; with Klebsiella pneumoniae, 23.84%; in the test on Candida albicans it was 9.51%; in the test on Cryptococcus neoformans it was -1.26%.
Turning to `CC(=O)Nc1cc([As](=O)(O)O)ccc1O` [ACETARSONE], the Inhibition is 12.71% in the test on Staphylococcus aureus; 13.01% in the test on Acinetobacter baumannii; 0.28% with Escherichia coli; 16.86% in the test with Klebsiella pneumoniae; 1.06% with Candida albicans; -8.45% in the test with Cryptococcus neoformans.
For the compound `O=C(Oc1ccccc1)N(c1ccccc1)c1ccccc1`, the Inhibition is 13.05% in the test on Staphylococcus aureus; 1.09% in the test on Acinetobacter baumannii; 9.21% in the test with Escherichia coli; 3.21% in the test on Klebsiella pneumoniae; 5.51% in the test on Candida albicans; -11.03% in the test with Cryptococcus neoformans.
As to `O=C1CN=C(c2ccc[nH]2)c2cc(Cl)ccc2N1`, the Inhibition in the test on Staphylococcus aureus is 5.67%; with Acinetobacter baumannii, 14.08%; in the test on Escherichia coli it was -2.95%; in the test with Klebsiella pneumoniae, 17.48%; with Candida albicans, 0.21%; in the test on Cryptococcus neoformans it was -5.64%.
Regarding `c1ccc(C2NCCc3[nH]cnc32)cc1` (stereo not drawn), the Inhibition in the test on Staphylococcus aureus was 1.04%; with Acinetobacter baumannii, -8.45%; in the test on Escherichia coli, -9.57%; in the test with Klebsiella pneumoniae it was 10.31%; in the test on Candida albicans, 0.7%; with Cryptococcus neoformans, 13.69%.

For orientation: Inhibition means the drop in the measured response relative to a control, in per cent.
